Statin myotox sup: suppressors of simvastatin-induced myotoxicity in C2C12 myotubes. ATP luminescence, 48 h; scaled: DMSO 0, geranylgeraniol control 100. rescue of ATP level, % at 7.49 µM. hit rate 0.78% among 330,000;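 active means mean ATP rescue above about 67%, or every replicate alone reaching that limit, limit read from the data, passing the limit was not always enough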;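 further: myotubes were challenged with 10 µM simvastatin during compound exposure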
esBAF inh: blocks esBAF chromatin remodeling in mouse ES cells. Bmi1-luciferase knock-in reporter, 24 h; 100% = twice the neutral-well signal. reporter increase, % at 12.5 µM. hit rate 2% among 350,000. AID 602393; in the data active means activation above about 40%;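 further: a rise in the Bmi1 reporter signal indicates esBAF inhibition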
LMP1 NFkB inh: inhibitors of Epstein-Barr LMP1-induced NF-kappaB reporter | LMP1-induced NF-kappaB luciferase reporter cells, luminescence | inhibition, % at 12.5 µM | hit rate 0.69% among 350,000 | AID 504558; in the data active means inhibition above about 41%
MITF act: MITF TRPM1 promoter activation in melanoma cells. SK-MEL-5 TRPM1-promoter luciferase, 24 h; % of positive control, neutral wells = 0. activation, % at 12.5 µM. hit rate 0.75% among 300,000. AID 588334;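 active means mean activation of at least 80% with every replicate also reaching 80%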
TRPM1 prom inh: reduces MITF-dependent TRPM1 promoter luciferase signal; SK-MEL-5 TRPM1 promoter luciferase, 24 h; inhibition, % at 12.5 µM; hit rate 0.83% among 330,000; AID 488899;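 active means mean inhibition across replicates of 60% or more, whatever share of single replicates reaches that level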
Wnt bcat act: Wnt/beta-catenin pathway activation | AID 743398 | Wnt/beta-catenin reporter cell assay, activator, plate reader | activation, % at 9.35 µM | hit rate 1.2% among 300,000; in the data active means activation above about 30%, passing the limit was not always enough
Numbers stand for hits; – = inactive; ? = inconclusive; · = no result shown; ! = not confirmed by another sample. An excerpt weighted towards active compounds, which were near 4% of everything screened.

SMILES	Statin myotox sup	esBAF inh	LMP1 NFkB inh	MITF act	TRPM1 prom inh	Wnt bcat act
CCOC(=O)c1sc(Nc2ccccc2Cl)nc1C	–	65	–	–	–	39
CC1CCN(CCCNC(=O)C2CCCN(c3ncnc4c3nc3n4CCCCC3)C2)CC1 (stereo not given)	–	–	–	–	–	–
CN(C)CCCNc1c2c(nc3ccccc13)CCC2	–	–	–	–	–	–
O=C(Nc1ccc(NC(=O)c2ccccc2)nc1)c1ccncc1	–	42.7	–	–	–	–
O=C(C[C@@H]1CC[C@H]2[C@@H](COC[C@H](O)CN2Cc2ccncc2)O1)NCc1ccccc1Cl	–	–	·	·	·	·
COC(=O)C1=C(C)NC(C)=C(C(=O)OC)C1C(=O)OC1CCCCC1=O (stereo not given)	–	–	–	–	–	–
COc1ccc(C(=O)C[n+]2cc(-c3ccc(OC)cc3)n3c2CCCC3)cc1	–	–	–	–	–	–
C[C@@H]1CN([C@H](C)CO)C(=O)Cc2cc(NC(=O)Nc3cccc4ccccc34)ccc2O[C@H]1CN(C)S(=O)(=O)c1cccs1	–	–	·	·	·	·
O=C(Nc1ccc(F)c(Cl)c1)c1ccccc1NC(=O)C1CCCCC1C(=O)O (stereo not given)	–	66	–	·	–	–
CCN1C(=O)CS/C1=C(\C#N)S(=O)(=O)c1ccccc1	–	–	–	·	–	·
CN(CC(=O)Nc1ccccc1Br)C(=O)c1ccc(COc2ccccc2)cc1	–	–	–	–	–	–
Cc1ccccc1/C=C1\CCCc2ccccc2C1=O	–	82	–	·	–	77
CCOc1ccc(CCNC(=O)C2CC(=O)N(Cc3ccc(C)cc3)C2)cc1OCC (stereo not given)	–	–	–	–	–	–
COc1ccc2cc3cc(C(=O)Nc4ccc5c(c4)OCO5)oc3nc2c1	–	–	–	–	–	·
CC(NC(=O)Nc1nnc(C(F)(F)F)s1)(C(F)(F)F)C(F)(F)F	–	–	44	–	–	·
CC1=CC(C)(C)N=C(NC#N)N1	104	–	–	–	–	–
O=C(NCCN1C(=O)C2C3C=CC(C3)C2C1=O)Nc1ccc(Br)cc1 (stereo not given)	–	62.5	–	–	–	37.1
O=C(C(=Cc1ccccc1)CN1CCCCC1)c1ccccc1	·	·	90	–	97	–
Cc1ccc(C(=O)Nc2ccc(NC(=O)c3ccco3)c(C)c2)cc1	–	–	–	91	–	–
Cc1ccc(-c2nc(-c3ccncc3)no2)c(Cl)c1	–	–	–	·	–	–
Cc1ccccc1C(=O)NNC1CC(=O)N(c2ccc3c(c2)OCCO3)C1=O (stereo not given)	·	·	–	–	–	–
COC(=O)N1CCc2c(sc(NC(=O)C3COc4ccccc4O3)c2C(N)=O)C1 (stereo not given)	–	50	–	–	–	–
CCc1nc(SCC(=O)c2ccc3c(c2)OCCO3)c2ccccc2n1	–	–	41	–	–	·
NC(=O)c1ccccc1N/C=C/C(=O)c1ccc(Cl)cc1	·	·	–	–	–	–
Cc1nc(-c2ccccn2)sc1C(=O)Nc1ccc(F)cc1F	–	58	–	·	–	·
SMILES	Statin myotox sup	esBAF inh	LMP1 NFkB inh	MITF act	TRPM1 prom inh	Wnt bcat act
CCCC1=Nc2cc(C(=O)NCCCOCC)ccc2Sc2ccccc21	·	·	–	–	72.5	·
CCC(=O)Nc1ccc2c(c1)OCCO2	–	–	–	·	–	–
C[C@H](CO)N1C[C@H](C)[C@@H](CN(C)Cc2ccc(-c3ccccc3)cc2)Oc2c(NC(=O)Nc3ccc4c(c3)OCO4)cccc2C1=O	–	43!	–	–	–	–
CSc1nsc(SCC(=O)NC2CCCCC2)n1	69	–	–	–	–	·
CC(C)Oc1ccc(C(=O)N(Cc2ccco2)C2CCS(=O)(=O)C2)cc1 (stereo not given)	–	–	–	–	–	–
CC(C)COC(=O)c1ccccc1N1C(=O)C2C3CCC(C3)C2C1=O (stereo not given)	·	·	–	–	–	–
Oc1ccc(NCc2ccccc2OCc2ccccc2)cc1	·	·	–	–	–	39
COC(=O)c1ccc(/C=N/N2CCN(Cc3ccc(Cl)cc3)CC2)cc1	·	·	·	·	·	51
CCOC(=O)C1CCCN(c2ncnc3c2oc2ccccc23)C1 (stereo not given)	–	·	–	–	–	·
CCCCC(=O)N(Cc1ccc(F)cc1)C1CCS(=O)(=O)C1 (stereo not given)	87.3	–	–	–	–	–
O=C(NCCc1ccc(Cl)cc1)c1ccc2c(c1)OCO2	·	·	–	–	–	37.2
CC1CCC(C(C)C)C(OC(=O)CSc2nnc(N)s2)C1 (stereo not given)	–	–	–	–	–	·
Cc1cccc(C)c1OCc1cc(C(=O)NCc2ccc(Cl)s2)no1	–	–	–	–	–	–
O=S(=O)(/C=C/C=C/S(=O)(=O)c1ccccc1)c1ccccc1	·	·	–	·	111	–
C[C@@H]1CN([C@@H](C)CO)C(=O)Cc2cc(NS(=O)(=O)c3ccc(F)cc3)ccc2O[C@H]1CN(C)Cc1ccc(-c2ccccc2)cc1	79.8	–	·	·	·	·
Nc1ccc(S(=O)(=O)c2ccccc2)nc1	–	–	–	·	·	–
CCOC(=O)C1=NN(c2ccc(OC)cc2)C2C(=O)N(c3ccccc3OC)C(=O)C12 (stereo not given)	·	·	–	·	–	–
Cc1cc(Cl)ccc1OCCCC(=O)N1CCOCC1	–	59	–	·	–	?
CNC(=S)N/N=C/c1ccc(N(C)C)cc1	·	·	–	·	–	48.0
Cc1cc2nc3ccc(=[N+](C)C)cc-3sc2cc1N	·	·	?	–	96	·
COc1cccc2sc(Nc3nc4ccc(NC(C)=O)cc4s3)nc12	–	48	–	–	–	–
Cn1c(=O)c2c(nc(SCCN3CCOCC3)n2Cc2ccccc2Cl)n(C)c1=O	–	–	–	·	·	–
CC(NC(=O)Cn1ncc(Cl)c(Cl)c1=O)C12CC3CC(CC(C3)C1)C2 (stereo not given)	·	·	–	–	108	·
CCCc1cc(C(=O)Nc2cc(Cl)ccc2O)no1	–	82.7	–	?	–	–
O=c1o[nH]c(-c2ccccc2)c1-c1ccccc1	·	·	·	·	·	–
COc1ccc(C2=NN(S(C)(=O)=O)C(c3ccc4nccnc4c3)C2)cc1 (stereo not given)	·	·	–	–	–	–
COc1ccc(NC(=O)c2cccnc2SC)cc1OC	–	–	–	–	–	35
COc1ccc(CC(=O)OCC(=O)Nc2cccnc2Cl)cc1OC	–	–	–	–	–	–
